Laboratory results published in PubChem BioAssay AID748 (Sanford-Burnham Center for Chemical Genomics, 2007).
Hit rate of the full screen: of about 96,000 compounds, about 100 (0.1%) were called active. The full list was thinned out, with actives kept by preference. Potency and affinity values are given separately. Unmarked numbers belong to inactive results.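 How the source made its calls: active means displacement above 50% at 20 µM plus a fluorescence interference ratio under 1.5; inactive means the rest.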

biological target: Bcl-2-like protein 10 (Homo sapiens) (UniProt Q9HD36); assay: Bcl-B/TR3 peptide binding disruption – biochemical, fluorescence polarization, FITC-TR3 peptide, selectivity assay for Bfl-1 inhibitor project, primary screen (AID 748); details: FP displacement of FITC-TR3 peptide from Bcl-B; at 20 µM; hits give high values;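 further: plate controls were wells without compound for no effect and wells lacking Bcl-B protein for full effect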

SMILES	displacement
CCC(=NCC1CCCO1)c1c(O)n(-c2ccc(Cl)cc2)c(=O)[nH]c1=O (stereo not given)	-1.5%
ClC1=CCC2CN(CCN3CCCCC3)CC2C1 (stereo not given)	67.7% (active)
O=C1OCCN1P(=O)(c1ccccc1)c1ccccc1	-1.2%
O=c1cccc2n1CC1CC2CN(C(c2ccccc2)c2sc3ncnn3c2O)C1 (stereo not given)	-0.3%
COc1ccc(C(=O)C2(C)N(O)C(C)C(c3cccs3)=[N+]2[O-])cc1 (stereo not given)	-5.6%
